We go through 40 compounds from PubChem BioAssay (EPA / NIEHS).

Calls of active or inactive are those of the source. Rule for the calls: active = hit-call score of the fitted dose curve at least 0.9, where 1 is the maximum; inactive = score below 0.9.

Sequence of CCAAT/enhancer-binding protein beta (Homo sapiens) (P17676 whole entry, looked up): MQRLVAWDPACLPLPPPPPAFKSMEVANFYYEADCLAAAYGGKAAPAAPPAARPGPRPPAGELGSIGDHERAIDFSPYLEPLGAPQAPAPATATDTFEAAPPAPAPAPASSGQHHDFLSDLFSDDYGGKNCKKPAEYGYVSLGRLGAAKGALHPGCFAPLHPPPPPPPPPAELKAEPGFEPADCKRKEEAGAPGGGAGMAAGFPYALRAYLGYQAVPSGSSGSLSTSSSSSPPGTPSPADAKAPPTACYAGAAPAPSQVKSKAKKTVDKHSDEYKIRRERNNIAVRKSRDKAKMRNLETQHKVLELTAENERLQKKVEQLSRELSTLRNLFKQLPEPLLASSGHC

The test has as its target CCAAT/enhancer-binding protein beta (Homo sapiens) (UniProt P17676). Put plainly: ATG_C_EBP_CIS: Attagene CIS-FACTORIAL HepG2 Assay for human CCAAT/Enhancer Binding Protein (C/EBP) beta (AID 2282927). The settings on record: HepG2 Attagene cis-factorial transcription factor reporter; actives raise or lower the signal. As for the experimental part:
ATG_CIS is a cell-based, multiplexed-readout assay that uses HepG2, a human liver cell line, with measurements taken at 24 hours after chemical dosing in a 24-well plate.ATG_C_EBP_CIS is one of 52 assay component(s) measured or calculated from the ATG_CIS assay. It is designed to make measurements of mRNA induction, a form of inducible reporter, as detected with fluorescence intensity signals by Reverse transcription polymerase chain reaction (RT-PCR) and Capillary electrophoresis technology.Data from the assay component ATG_C_EBP_CIS was analyzed into 1 assay endpoint. This assay endpoint, ATG_C_EBP_CIS, was analyzed with bidirectional fitting relative to DMSO as the negative control and baseline of activity. Using a type of inducible reporter, measures of mRNA for gain or loss-of-signal activity can be used to understand the reporter gene at the transcription factor-level as they relate to the gene CEBPB. Furthermore, this assay endpoint can be referred to as a primary readout, because this assay has produced multiple assay endpoints where this one serves a reporter gene function. To generalize the intended target to other relatable targets, this assay endpoint is annotated to the dna binding intended target family, where the subfamily is basic leucine zipper.
Human liver HepG2 cells are transiently transfected with multiple reporter transcription units (MRTUs) in 6-well plates using FuGene 6 reagent (Roche; 3 ml FuGene/1 mg DNA). The MRTU constructs are regulated by a cis-regulating element (promoter). […] A major difference between the CIS and TRANS system is that in CIS activities of endogenous TFs are measured, whereas the TRANS assay evaluates changes in activities of exogenous, chimeric NR-Gal4 proteins. […] At the end of 24 hour incubation, total RNA was isolated using TriZol reagent (Invitrogen). The isolated RNA is then reverse-transcribed using oligo(dT) primer and Mo-MLV reverse transcriptase (Invitrogen) with DNAse I (Ambion) treatment for 30 min. The one-tenth of the produced cDNA was amplified by PCR using Taq DNA polymerase (Invitrogen) and two reporter sequence-specific primers. The PCR products were fluorescently labeled by primer extension with 6-arboxyfluorescein (6-FAM) 5'-labeled reporter sequence-specific primer (2 min at 95 C, 20 s at 68 C and 10 min at 72 C) and these products were digested with 5U of HpaI (New England Biolabs) for 2h at 37 C. The fragments were purified using Qiaquick PCR columns (Qiagen), analyzed on an ABI 3130xL genetic analyzer (Applied Biosystems) with peak positions identified by using a set of X-rhodamine (ROX)-labeled MapMarker1000 molecular weight standards (BioVentures). The raw capillary electrophoresis data was processed using Attagraph software (Attagene).
As for `CS(=O)(=O)c1ccc(C(=O)C2C(=O)CCCC2=O)c([N+](=O)[O-])c1`, the result was inactive.
In the case of `Nc1cnn(-c2ccccc2)c(=O)c1Cl`, the result was inactive.
For the compound `CCN(CC)C(=O)C(C)Oc1cccc2ccccc12` (stereo not given), the AC50 was 1.2 µM (active).
With `CCOP(=O)(OCC)Oc1nc(Cl)c(Cl)cc1Cl`, the result was inactive.
As for `CNC(=O)Oc1cccc2ccccc12`, the outcome was inactive.
As to `COC(=O)NC(=S)Nc1ccccc1NC(=S)NC(=O)OC`, the AC50 was 28.7 µM (active).
`N#Cc1c(Cl)cccc1Cl`: the outcome was inactive.
The same measure, in the same setting: then `CCCC(=NOCC)C1=C(O)CC(CC(C)SCC)CC1=O` (stereo not given), with “inactive”.
Regarding `C=CCOC(=O)C(C)(C)OC(=O)c1cc(-n2c(=O)cc(C(F)(F)F)n(C)c2=O)ccc1Cl`, the result was inactive.
Regarding `CO/N=C(/C1=NOCCO1)c1ccccc1Oc1ncnc(Oc2ccccc2Cl)c1F`, the AC50 is 0.794 µM (active).
`CC1(C)C(C(=O)OC(C#N)c2cccc(Oc3ccccc3)c2)C1(C)C` (stereo not given): the result was inactive.
The same measure, in the same setting: then `Cc1nc(N(C)C)nc(OC(=O)N(C)C)c1C`, with “inactive”; and `COc1cc(OC)nc(NC(=O)NS(=O)(=O)c2ncccc2OCC(F)(F)F)n1`, with “inactive”.
Take `CC1(C)C(C=C(Cl)Cl)C1C(=O)OC(C#N)c1cccc(Oc2ccccc2)c1` (stereo not given): the result was inactive.
For the compound `COCC(=O)N(c1c(C)cccc1C)C(C)C(=O)OC` (stereo not given), the result was inactive.
Turning to `Clc1nc(Cl)nc(Nc2ccccc2Cl)n1`, the AC50 was 75.5 µM (active).
Same read-out and setting: then `O=C(Nc1ccccc1-c1ccc(Cl)cc1)c1cccnc1Cl`, with 10.3 µM (active).
For `COCC(C)N(C(=O)CCl)c1c(C)csc1C` (stereo not given), the result was inactive.
The same measure, in the same setting: then `CC1(C)CON(Cc2ccccc2Cl)C1=O`, with “inactive”.
Turning to `Nc1c(Cl)c(F)nc(OCC(=O)O)c1Cl`, the outcome was inactive.
With `CC(C)N1C(=O)N(c2ccccc2)CSC1=NC(C)(C)C`, the result was inactive.
Turning to `COC(=O)NS(=O)(=O)c1ccc(N)cc1`, the AC50 was 13.2 µM (active).
`Cc1cnc(C2=NC(C)(C(C)C)C(=O)N2)c(C(=O)O)c1` (stereo not given): the outcome was inactive.
As to `O=C(O)c1c(Cl)ccc2cc(Cl)cnc12`, the outcome was inactive.
Same read-out and setting: in the case of `CCC(C)n1c(=O)[nH]c(C)c(Br)c1=O` (stereo not given) it was “inactive”.
Consider `Cc1cc(C)nc(Nc2ccccc2)n1`, for which the AC50 is 6.27 µM (active).
Take `CCOc1nc(C(Cl)(Cl)Cl)ns1`: the outcome was inactive.
Consider `Clc1cccc(C(Cl)(Cl)Cl)n1`, for which the outcome was inactive.
Still for that read-out and setting: then `COP(=O)(OC)O/C(C)=C/C(=O)N(C)C`, with “inactive”; and `COP(=S)(OC)Oc1ccc([N+](=O)[O-])c(C)c1`, with “inactive”.
As to `CC(C)N1C(=O)c2ccccc2NS1(=O)=O`, the outcome was inactive.
With `CC(C)(C)C(=O)C(Oc1ccc(Cl)cc1)n1cncn1` (stereo not given), the AC50 is 50 µM (active).
As for `COP(=S)(OC)SCn1nnc2ccccc2c1=O`, the AC50 is 6.88 µM (active).
Regarding `CC1(C)CCC(=Cc2ccc(Cl)cc2)C1(O)Cn1cncn1` (stereo not given), the result was inactive.
`CC(C)Nc1nc(Cl)nc(NC(C)C)n1`: the result was inactive.
For `CCOP(=S)(OCC)Oc1nc(Cl)n(C(C)C)n1`, the result was inactive.
On the same count and under the same terms, then `CC(C)C1(C)N=C(c2ncccc2C(=O)O)NC1=O` (stereo not given), with “inactive”; and `Cc1ccc(N=CN(C)C=Nc2ccc(C)cc2C)c(C)c1`, with “inactive”.
Turning to `CCCN(CC)CC1COC2(CCC(C(C)(C)C)CC2)O1` (stereo not given), the result was inactive.
On to `Cn1c(-c2ccccc2)cc(-c2ccccc2)[n+]1C`, for which the outcome was inactive.
